Screens deposited in PubChem by National Center for Advancing Translational Sciences (NCATS).
An excerpt weighted towards active compounds, which were near 11% of everything screened.
L3MBTL1 block = L3MBTL1 (human) inhibition; AlphaScreen L3MBTL1–H3K9me1 peptide binding; Potency, µM (series often up to 57.1 µM), for the others: top-dose activity, negative = inhibition, hits mostly inhibitors; actives 0.66% (n = 230,000); also: potency is read from the fitted curve at half-maximal effect; % is scaled to controls: 0 for no effect and ±100 for the full control effect; nearly all actives have a fitted effect of over 60% in size
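AlphaScreen proximity signal between nickel-chelate acceptor and streptavidin donor beads (final 10 ug/mL) reports binding of 50 nM L3MBTL1 to 75 nM biotin-H3 K9me1 peptide; complex incubated with compounds 30 min at room temperature; cefsulodin titration as control.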
JMJD2A Tudor = inhibitors of human JMJD2A Tudor domain; AID 504339; Potency, µM (series often up to 114 µM), without a hit: top-dose activity change, negative = inhibition, most hits filed as inhibitors; actives 4.4% (n = 390,000); AlphaScreen JMJD2A-Tudor / H3K4me3 peptide binding; O75164; also: potency is read from the fitted curve at half-maximal effect; % is scaled to controls: 0 for no effect and ±100 for the full control effect; nearly all actives have a fitted effect of over 50% in size
Target sequence (O75164 whole entry, looked up, the tested form may be a part): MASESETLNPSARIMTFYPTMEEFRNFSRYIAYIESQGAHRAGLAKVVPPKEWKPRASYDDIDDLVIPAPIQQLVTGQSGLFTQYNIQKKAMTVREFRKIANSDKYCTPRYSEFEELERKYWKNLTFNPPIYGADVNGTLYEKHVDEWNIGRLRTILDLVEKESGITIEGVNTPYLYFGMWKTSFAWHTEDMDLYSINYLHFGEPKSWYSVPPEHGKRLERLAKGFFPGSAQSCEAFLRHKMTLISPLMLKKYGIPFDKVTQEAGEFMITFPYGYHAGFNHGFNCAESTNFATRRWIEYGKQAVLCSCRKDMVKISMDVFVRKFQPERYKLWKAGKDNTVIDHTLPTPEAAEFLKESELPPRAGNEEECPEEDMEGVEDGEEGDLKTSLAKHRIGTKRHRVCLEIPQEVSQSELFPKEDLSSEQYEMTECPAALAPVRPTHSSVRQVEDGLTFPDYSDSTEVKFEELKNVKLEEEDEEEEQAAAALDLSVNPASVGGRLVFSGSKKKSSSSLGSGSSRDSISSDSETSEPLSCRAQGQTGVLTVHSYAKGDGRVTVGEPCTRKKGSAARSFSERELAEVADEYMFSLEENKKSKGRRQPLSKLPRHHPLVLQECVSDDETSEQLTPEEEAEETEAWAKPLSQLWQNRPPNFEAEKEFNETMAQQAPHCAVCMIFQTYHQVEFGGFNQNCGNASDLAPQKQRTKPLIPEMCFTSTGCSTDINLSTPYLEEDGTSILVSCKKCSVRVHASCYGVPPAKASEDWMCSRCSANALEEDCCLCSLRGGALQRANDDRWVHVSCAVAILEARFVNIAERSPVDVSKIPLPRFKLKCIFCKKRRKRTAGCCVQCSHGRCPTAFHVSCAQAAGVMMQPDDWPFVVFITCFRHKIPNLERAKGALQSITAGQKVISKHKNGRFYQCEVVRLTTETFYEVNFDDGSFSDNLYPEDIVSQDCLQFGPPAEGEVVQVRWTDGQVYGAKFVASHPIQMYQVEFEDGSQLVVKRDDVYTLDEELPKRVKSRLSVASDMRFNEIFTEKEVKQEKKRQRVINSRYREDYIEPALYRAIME
HP1b chromo inh = blocks HP1-beta chromodomain binding to methylated histone tails | P83916 | AlphaScreen HP1-beta / biotin-H3K9me3 peptide binding | Potency, µM (series often up to 114 µM), inactives show top-dose activity change, negative = inhibition, hits mostly inhibitors | actives 0.56% (n = 390,000) | AID 540317; also: potency is read from the fitted curve at half-maximal effect; nearly all actives have a fitted effect of over 70% in size
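HP1-beta protein (50 nM final) preincubated 30 min at room temperature with biotinylated H3(1-18)K9me3 peptide (50 nM) in PBS pH 7.4, 0.01% Tween-20, then compound added for 30 min. AlphaScreen streptavidin donor/nickel chelate acceptor beads (10 ug/mL final), 30 min dark, luminescence read.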
PI5P4K alpha inh = PI5P4K alpha (human) kinase inhibition; PI5P4Kalpha enzyme, ADP-Glo luminescence, 60 min; hits give low values; max response, %; actives 1.2% (n = 330,000); active = max response of -50% or lower; inconclusive = between -30% and -50%; inactive = -30% or higher; also: value at the top dose of about 77 µM; % is scaled to controls: 0 for no effect and ±100 for the full control effect
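PI5P4Kalpha ADP-Glo assay; 5 microM ATP final; 60 min RT reaction; HEPES pH 7.4/EGTA/CHAPS, 5% DMSO; controls lacking substrate or enzyme; luminescent end-point.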
BAZ2B inh = inhibitors of human BAZ2B bromodomain; AID 504333; Potency, µM (series often up to 114 µM), inactives show at the top dose activity change, negative = inhibition, usual class: inhibitors; AlphaScreen BAZ2B-H3K14Ac peptide displacement; actives 4.4% (n = 360,000); Q9UIF8; also: potency is read from the fitted curve at half-maximal effect; % is scaled to controls: 0 for no effect and ±100 for the full control effect; nearly all actives have a fitted effect of over 60% in size
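Protein-peptide AlphaScreen: BAZ2B 50 nM, b-H3K14Ac 50 nM, 1x PBS pH 7.4 + 0.01% Tween-20. Preincubation 30 min RT; cpd 30 min RT (top 110 uM); beads 20 min RT, light-protected.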
G9a block = blocks human histone lysine methyltransferase G9a | Q96KQ7 | G9a H3K9 monomethylation, AlphaScreen, 2 h | Potency, µM (highest dose often 102 µM), inactives show top-dose activity, negative = inhibition, hits mostly inhibitors | actives 8.8% (n = 350,000); also: potency is read from the fitted curve at half-maximal effect; % is scaled to controls: 0 for no effect and ±100 for the full control effect; nearly all actives have a fitted effect of over 75% in size
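AlphaScreen detection with an anti-monomethyl H3K9 antibody quantified product after a 2 h room-temperature reaction containing 500 nM biotinylated H3K9 peptide, 20 µM SAM and 20 nM enzyme, which had been preincubated 15 min with compound.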
An asterisk follows results filed as active; ? = inconclusive; / = no result shown; ! = a repeat was not active; [ ] = another dose, or the depositor's remark. Unless noted, calls follow the shape of the dose curve; as a rule, active = well fitted inhibition curve with a large enough effect; inconclusive = small, poorly fitted or top-dose-only effect; inactive = no such curve, though single readings can be large or run the other way.

SMILES | L3MBTL1 block | JMJD2A Tudor | HP1b chromo inh | PI5P4K alpha inh | BAZ2B inh | G9a block
CC1(C)Cc2c(sc(NC(=O)C(=O)N3CCCC3)c2C(=O)O)CO1 | / | -16% | 26% | 5 | -19% | /
CC(C)C[C@@H](CNCC(=O)[C@H](CC(=O)O)NC(=O)c1[nH]cnc1C(=O)N[C@H](CN)CC(C)C)NC(=O)c1nc[nH]c1C(=O)N[C@@H](Cc1ccccc1)C(=O)O | / | 50µM* | -14% | -20 | / | /
COc1ccc(Br)cc1/C=c1\sc2nc(-c3ccco3)nn2c1=O | 7.9µM* | 45µM* | -25% | -59* | 16µM* | ?
Cc1ccc(CN2CCc3nc(N4CCN(c5ccccc5F)CC4)ncc3C2)cc1C | / | -21% | 38% | / | -18% | 2%[59 µM]
COc1ccc(OC)c(-c2nnc3n2N=C(c2ccccc2OC)CS3)c1 | / | 79µM* | / | / | / | /
O=C(c1ccco1)N1CCN(Cc2cc(=O)oc3cc(O)ccc23)CC1 | -8% | -10% | 21% | -27 | -5% | 22µM*
N#C/C(=C/c1ccc(Sc2nc3ccccc3[nH]2)o1)c1cccc(Br)c1 | / | -19%[11.4 µM] | 49% | -2 | 8% | ?
CC(C)(C)OC(=O)NCC(=O)NNC(=O)c1nc2ccccc2[nH]1 | / | -15% | / | / | / | /
CNC(=S)N(CCc1c(C)[nH]c2ccc(C)cc12)Cc1cc(OC)c(OC)c(OC)c1 | -4% | ? | -14% | -3 | 40µM* | 50µM*
S=C(NCCCN1CCOCC1)N1CCN(c2cccc(Cl)c2)CC1 | / | -33% | 9% | -2 | -21% | 32µM*
CN(C)S(=O)(=O)N(CC(=O)NCCSCc1c(F)cccc1Cl)c1ccccc1 | / | -6% | 31% | / | 1% | 6%[59 µM]
O=C(CNC(=O)c1ccc(Br)o1)Nc1cccc(S(=O)(=O)N2CCOCC2)c1 | 0% | -23% | -3% | -11 | -1% | 50µM*
Nc1ccc(Nc2nc3ccccc3[nH]2)cc1 | -14% | 56µM* | ? | -52* | 45µM* | /
COC(=O)/C=C1\S/C(=N/N=C/c2ccc(Cl)cc2)NC1=O | / | ? | 2% | -5 | ? | /
COc1ccc(CN(CC2CCCO2)C(=O)c2cc3sccc3n2C)c(OC)c1 (configuration not stated) | -23% | ? | -22% | 7 | 56µM* | ?
COc1ccc([N+](=O)[O-])cc1NC(=S)NC(C)=O | -5% | ? | 21% | -15 | -9% | 29%[12.7 µM]
CC(C)CN(CCCNC(=O)c1cc(-c2cccs2)nc2ccccc12)CC(C)C | / | -5% | 43% | / | 8% | 8%[59 µM]
O=S(=O)(c1ccc2c(c1)OCCO2)N1CCN(S(=O)(=O)c2c(F)ccc(O)c2F)CC1 | / | -14% | / | / | / | /
Cc1nn(-c2ccccc2)c(C)c1/C=N/N1CCN(Cc2ccccc2)CC1 | / | / | / | / | / | 17µM*
Oc1[nH]c2ccc(Br)cc2c1N=NC(=S)N1CCOCC1 | ? | 18µM* | -37% | -54* | 45µM* | 3.5µM*
O=C1CN(Cc2nc3cc(Cl)ccc3c(=O)[nH]2)CCN1 | / | 2.5µM* | 51% | -2 | -17% | ?
CCn1ccc2c(OCC(=O)Nc3ccc(C(C)=O)cc3)cccc2c1=O | / | -5% | 29% | / | -14% | -2%[59 µM]
Cc1cc(C)c(NC(=O)c2cc(S(=O)(=O)N3CCC4(CC3)OCCO4)ccc2F)c(C)c1 | / | -14% | -4% | / | 6% | 12%[59 µM]
Cc1cc(C)cc(N(CC(=O)NCc2ccccc2Cl)S(=O)(=O)c2c(C)noc2C)c1 | / | -5% | 28% | / | / | 5%[59 µM]
CCN1C(=O)/C(=C\C=C2/C=CC=CN2CC)SC1=S | ? | ? | 40µM* | -29 | 22µM* | 10µM*
SMILES | L3MBTL1 block | JMJD2A Tudor | HP1b chromo inh | PI5P4K alpha inh | BAZ2B inh | G9a block
COc1ccccc1NC(=O)c1c(NC(=O)c2cccs2)sc2c1CCC(C(C)(C)C)C2 (configuration not stated) | / | -15% | 47% | / | 4% | -33%[59 µM]
Cc1ccc(CNc2ncnc3nc[nH]c23)cc1 | / | -11% | 33% | / | / | /
CNCCOc1ccccc1C(C)(C)C | / | 3.2µM* | -44% | / | ? | 13µM*
O=C1OC(c2ccccc2)=C/C1=C/N1CCCCC1 | -5% | ? | -22% | / | 50µM* | ?
COc1ccc(NC(=O)c2ccccc2SC)cc1 | -9% | -6% | 37% | -2 | 8% | 45µM*
COc1ccc2[nH]c(C(=O)O)c(CCC(=O)O)c2c1 | / | -12% | 28% | -24 | -28% | ?
CC(=O)c1ccc(N2CCN(S(=O)(=O)c3ccc4c(c3)CC(=O)N4)CC2)cc1 | / | -29%[229 µM] | 44% | -14 | 1% | /
CCOC(=O)c1c(O)c2c([nH]c1=O)CCCC2 | / | 7% | 28% | / | -6% | 15%[2.33 µM]
Cc1ccc(-n2ncc3c(=O)n(Cc4ccccc4C)cnc32)cc1C | / | -2% | 18% | / | -1% | 3%[59 µM]
Cc1sc2ncnc(N3CCC(C(=O)Nc4ccc(S(N)(=O)=O)cc4)CC3)c2c1C | -12% | -25% | 11% | 0 | -5% | ?
Cc1nnsc1C(=O)N/N=C/c1ccc2ccccc2c1O | 2µM* | ? | 13% | ? | 1.4µM* | 40µM*
COc1ccc(S(=O)(=O)Nc2ccc(N3CCOCC3)cc2)cc1Br | / | ? | -17% | 7 | ? | 10µM*
O=C(O)CCn1cc(/C=C2\SC(=S)NC2=O)c(-c2ccccc2)n1 | 0% | -1% | 45% | ? | / | ?
O=c1c([N+](=O)[O-])c(O)c2ccccc2n1Cc1ccccc1 | / | -28% | 18% | -22 | -17% | 28µM*
COC(=O)c1[nH]nc2c1C(=O)N(Cc1ccccc1)C2=O | 1% | 12% | 59% | ? | -7% | -12%[2.33 µM]
Nc1c(-c2n[nH]c(=S)n2-c2ccc(Cl)cc2Cl)cnn1-c1ccccc1 | / | 6% | 54% | -2 | 1% | 4.5µM*
Cc1ccc(S(=O)(=O)NCC(c2ccco2)N2CCN(c3ccccc3F)CC2)cc1 (configuration not stated) | / | -7% | 33% | / | -4% | -1%[59 µM]
Cc1cccc(CNS(=O)(=O)c2ccc(-c3coc(C)n3)cc2)c1 | / | -19% | 7%[57 µM] | / | -7% | 1%[59 µM]
COc1cc(OC)c(NC(=O)CN(C)S(=O)(=O)c2ccc3c(c2)CCCC(=O)N3)cc1Cl | / | -18% | 37% | / | 7%[57.1 µM] | -29%[59 µM]
C[C@@H]1C(=O)O[C@@H]1[C@@H](C)CO[Si](c1ccccc1)(c1ccccc1)C(C)(C)C | / | 17% | 43% | / | / | /
O=C(NCc1n[nH]c(=S)n1-c1ccc(Cl)c(Cl)c1)c1ccc(S(=O)(=O)N2CCOCC2)cc1 | -10% | -22% | 27% | 3 | -16% | 8.9µM*
